Screens as filed in PubChem BioAssay.
Hits are enriched below; roughly 6.7% of the tested compounds scored in any of these assays.
KB-3-1 cytotox: kills parental KB-3-1 adenocarcinoma cells; AID 1347075; 400,000 compounds, 1.4% hits; Potency, µM (highest dose often 46.1 µM), usual class: cytotoxic; KB-3-1 viability, CellTiter-Glo ATP luminescence, 72 h; further: on the % scale 0 is the no-effect control and ±100 the full control effect; nearly all actives have a fitted effect of over 60% in size
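Screening of KB-3-1 cells (DMEM, 10% FBS, phenol-red free) ran from lowest to highest compound concentration; after 72 h at 37 °C viability was read luminescently and curves fitted.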
KB-V1 MDR tox: KB-V1 MDR subline cytotoxicity | KB-V1 MDR cells viability, CellTiter-Glo, 72 h | Potency, µM (titrated, usually from 46.1 µM), actives largely listed as cytotoxic | 400,000 compounds, 3.4% hits | AID 1347076; further: on the % scale 0 is the no-effect control and ±100 the full control effect; nearly all actives have a fitted effect of over 60% in size
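KB-V1 MDR subline cells in DMEM (phenol-red free, 10% FBS) exposed to compounds in qHTS concentration series for 72 h at 37 degrees C. Viability read by CellTiter-Glo luminescence; concentration-effect curves fitted after normalization and correction.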
SW480 rereplic: DNA re-replication induction in SW480 cells | SW480 DNA re-replication, Hoechst DNA content imaging, 48 h | Potency, µM (top dose mostly 46.1 µM), for the others: at the highest dose re-replication activation, most hits filed as activators | 340,000 compounds, 1.8% hits; further: % of control where 0% means no effect; nearly all actives have a fitted effect of over 55% in size
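Image-based DNA-content assay: after two days of treatment, nuclei were labelled with the DNA dye Hoechst and imaged, and hits were compounds raising the count of nuclei showing high fluorescence intensity.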
MCF10A rerep: DNA re-replication induction in MCF 10a cells; MCF 10A DNA re-replication, Hoechst nuclear intensity, 48 h; Potency, µM (top dose mostly 46.1 µM), for inactives: at the top dose activity, positive = re-replication, most hits filed as activators; 350,000 compounds, 2.9% hits; AID 624296; further: % of control where 0% means no effect; nearly all actives have a fitted effect of over 50% in size
PINK1 modulator: changes PINK1 expression; PINK1 immunofluorescence, high-content cytometry, 24 h; Potency, µM (doses to about 76.6 µM), for the others: top-dose activation (PINK1 increase), hits mostly activators; 410,000 compounds, 0.2% hits; active means well fitted activation curve with a large enough effect; inconclusive means small, poorly fitted or top-dose-only effect; cell line not stated here; further: % of control where 0% means no effect; nearly all actives have a fitted effect of over 65% in size
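PINK1 protein level read as immunofluorescence by microplate cytometer in a fixed, stained stable cell line after 24 h exposure to five compound concentrations, with CCCP as control.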
* marks the source's active call; other numbers are inactive results; i = inactive; ? = inconclusive; · = no result shown; [ ] = dose if it differs, or a comment. Unless noted, the call rests on the fitted dose curve; in most records, active means well fitted curve in the direction sought with a large enough effect; inconclusive means small, poorly fitted or top-dose-only effect, or another doubt; inactive means no such curve, though single readings can be large; an effect the other way counts as inactive or inconclusive. Potency means the concentration at half of the fitted maximal effect.

SMILES | KB-3-1 cytotox | KB-V1 MDR tox | SW480 rereplic | MCF10A rerep | PINK1 modulator
Oc1c(C(c2ccccc2Cl)N2CCCC2)ccc2cccnc12 (configuration not stated) | 13µM* | i | -4.2% | ? | 5.4%
FC(F)(F)c1cccc(Sc2cc(C(F)(F)F)nc(-c3ccccn3)n2)c1 | ? | 16.4µM* | -11.2% | -180.3%[0.0737 µM] | -0.5%
COC(=O)c1ccccc1NC1=C/C(=N\S(=O)(=O)c2ccc(C(=O)O)cc2)c2ccccc2C1=O | ? | 18.4µM* | 2.91µM* | ? | -3.2%
Cc1ccccc1-c1ccc(Nc2ccc(N3CCOCC3)cc2)nn1 | i | 20.6µM* | -2.4% | 15.5% | 0.4%[38.3 µM]
COc1ccc(N(CC(=O)Nc2cc(C)on2)S(=O)(=O)c2cc(C)ccc2C)cc1 | ? | 5.8µM* | ? | 22.5% | -5.1%[38.3 µM]
CC(C)Oc1ccc(C(=O)NCC2Cc3cc(F)cc(-c4cnccn4)c3O2)cc1 (configuration not stated) | · | · | · | · | 0.8%
Cc1cccc(N2CCN(C(=O)[C@H](C)N3C(=O)C4CC=CCC4C3=O)CC2)c1C (some centres not stated) | i | i | -4.2% | 18.4% | -1.2%
CCNC(=O)C1(C)CCN(Cc2ccccc2-c2ccccc2)C1 (configuration not stated) | i | i | · | · | 1.2%
Cc1ccc(C)c(OCCC(=O)Nc2ccc(S(=O)(=O)N3CCCC3)cc2)c1 | i | i | 11.1% | 1.6% | 1.6%
Cc1ccc(C(=O)N(C)CC(=O)Nc2ccc(Cl)c(C(F)(F)F)c2)cc1S(=O)(=O)N1CCCCC1 | ? | ? | ? | 20.6µM* | ?
COc1ccc(C(=O)Nc2nc(-c3cccs3)cs2)cc1 | ? | 5.8µM* | -8.1% | ? | 5.8%
CCC(=O)N1c2ccccc2CC1C(=O)NCCc1ccccc1Cl (configuration not stated) | i | i | · | · | 1.8%
COc1cc(OC)cc(-c2cc3nc(C)c(CCC(=O)NC(C)CCc4ccco4)c(C)n3n2)c1 (configuration not stated) | i | i | -2.7% | ? | 3.5%
COc1ccc(C(=O)Nn2c(CC(C)C)nc3cc(OC)c(OC)cc3c2=O)c(OC)c1 | i | i | -10.3% | -1.7% | 1.9%
O=C(O)c1cccc(Nc2nc3ccccc3nc2NS(=O)(=O)c2ccccc2)c1 | i | i | 1.4% | 13.8% | -1.4%
Cc1ccc(-n2nc3cc(C)c(NC(=O)c4ccc(-c5ccccc5)o4)cc3n2)cc1 | · | · | · | · | 1.1%
O=C(c1cc(N2C(=O)C3C4CCC(C4)C3C2=O)ccc1Cl)N1CCN(c2ccccc2)CC1 (configuration not stated) | i | 3.26µM* | ? | -35.6% | 8.3%
Brc1ccc(C[n+]2ccccc2)cc1 | ? | ? | -9.5% | -1.3% | -0.8%
COC(=O)c1ccc(C(NC(=O)OCc2ccccc2)/C(F)=C/[C@@H](C)C(=O)NCc2ccc(-c3ccccc3)cc2)cc1 (some centres not stated) | i | i | -0.3% | ? | 2.3%
Cc1nnc(SCc2ccccc2)nc1/C=C/NOCc1ccc(Cl)cc1Cl | i | i | 1.3% | 9.9% | 15.4%
OC(c1ccccc1)c1nc(-c2cc(F)cc(F)c2)cs1 (configuration not stated) | i | i | · | · | 6.1%
Cc1cc(C)cc(NC(=O)C(=O)NCC(c2cccnc2)N2CCOCC2)c1 (configuration not stated) | i | i | · | · | 2.2%
CCc1nc(N)nc(N)c1-c1ccc(Cl)c([N+](=O)[O-])c1 | 0.651µM* | i | -4.2% | 14.9% | -1.4%
CCc1nc2c(OCc3ccc(F)cc3)cccn2c1N(C)C(=O)COc1ccccc1 | 23.1µM* | 6.51µM* | · | · | 16.2%
COC(=O)c1c(NC(=O)c2ccc(S(=O)(=O)N3CCCCC3)cc2)sc2c1CCN(C)C2 | · | · | · | · | 7.3%
SMILES | KB-3-1 cytotox | KB-V1 MDR tox | SW480 rereplic | MCF10A rerep | PINK1 modulator
COc1ccc(CN(C)C(=O)c2cc(S(=O)(=O)NCc3ccccc3)ccc2C)c(OC)c1 | i | i | -22.2% | 6.7% | -0.7%
COc1cc(NC(=O)c2cc(-c3ccc(C)cc3)on2)cc(OC)c1OC | i | i | -2.6% | -4.8% | 1.6%
CCOc1cc2c3c(c1)C(C)=CC(C)(C)N3C(=O)C2=O | 20.6µM* | ? | ? | ? | 1.6%
COc1cc(SC)ccc1C(=O)NCCOc1ccc(C)c(C)c1 | i | 16.4µM* | -1.4% | 5.4% | 2.9%
COc1cc(/C=N/OCC(=O)NC2CCCCC2)ccc1OCc1ccccc1 | i | ? | 8.5% | ? | 10.6%
CC1CC(C)CN(C(=O)c2ccc(NC(=O)c3ccc(=O)[nH]c3)cc2)C1 (configuration not stated) | i | i | 2.3% | 4.4% | 0.0%
